Source: PubChem BioAssay (several laboratories)
Jurkat NFkB inh: inhibitors of the PMA/ionomycin-induced NF-kB reporter in Jurkat cells | PMA/ionomycin-induced NF-kB luciferase reporter, luminescence | inhibition, % at 4 µM | 330,000 compounds, 0.53% hits | AID 435003; in the data active means inhibition above about 50%
aSyn 5UTR inh: 5' untranslated region of α-synuclein, MLPCN primary screen; alpha-synuclein 5'UTR reporter, inhibitor activity; inhibition, % (tested at 7.5 µM); 300,000 compounds, 0.82% hits; AID 1813; in the data active means inhibition above about 60%;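 further: H4 neuroglioblastoma cells stably carrying SNCA 5'UTR luciferase fusion; 0% = DMSO wells and 100% = positive control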
Gli-Sufu antag: antagonists of Gli-Sufu signaling. Sufu-KO-LIGHT fibroblasts, Gli luciferase reporter luminescence. 340,000 compounds, 0.74% hits. inhibition, % at 5 µM;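 active means inhibition above about 55%, limit read from the data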;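 further: 0% = DMSO-treated cells and 100% = wells with medium but no cells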
Mdm2-MdmX inh: disrupts the human Mdm2-MdmX interaction | O15151+Q00987 | SaOS-2 split-luciferase Mdm2/MdmX complementation, luminescence | inhibition, % at 8 µM | 330,000 compounds, 3% hits;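 active means inhibition of at least 50% at 8 µM in the primary screen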
Target sequence (O15151 whole entry, looked up): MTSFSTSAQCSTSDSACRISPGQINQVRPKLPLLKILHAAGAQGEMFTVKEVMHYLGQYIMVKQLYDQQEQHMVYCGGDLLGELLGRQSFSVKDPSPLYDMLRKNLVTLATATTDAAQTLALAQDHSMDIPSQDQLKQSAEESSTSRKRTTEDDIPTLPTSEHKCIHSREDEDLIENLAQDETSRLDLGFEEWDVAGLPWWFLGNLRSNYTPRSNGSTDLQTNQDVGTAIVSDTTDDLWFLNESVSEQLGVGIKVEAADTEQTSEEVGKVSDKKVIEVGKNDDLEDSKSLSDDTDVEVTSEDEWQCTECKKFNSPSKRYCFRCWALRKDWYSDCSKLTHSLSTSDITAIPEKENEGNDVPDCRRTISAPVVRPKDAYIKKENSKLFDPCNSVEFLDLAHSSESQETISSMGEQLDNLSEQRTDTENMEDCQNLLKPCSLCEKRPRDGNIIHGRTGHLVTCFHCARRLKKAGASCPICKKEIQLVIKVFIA
Target sequence (Q00987 whole entry, looked up): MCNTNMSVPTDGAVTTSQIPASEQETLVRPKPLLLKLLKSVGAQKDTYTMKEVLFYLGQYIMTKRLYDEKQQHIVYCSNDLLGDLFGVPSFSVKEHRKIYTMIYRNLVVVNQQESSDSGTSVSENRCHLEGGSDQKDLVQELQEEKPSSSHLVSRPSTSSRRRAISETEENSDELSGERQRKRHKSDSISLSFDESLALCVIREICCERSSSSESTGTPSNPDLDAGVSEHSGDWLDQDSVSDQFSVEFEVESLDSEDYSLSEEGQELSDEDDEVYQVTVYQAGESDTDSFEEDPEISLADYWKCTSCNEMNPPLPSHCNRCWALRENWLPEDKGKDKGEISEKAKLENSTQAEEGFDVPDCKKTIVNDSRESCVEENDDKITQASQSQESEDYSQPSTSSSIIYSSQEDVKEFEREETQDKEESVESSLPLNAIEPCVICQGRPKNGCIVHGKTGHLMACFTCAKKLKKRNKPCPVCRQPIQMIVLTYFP
CSC inhib: cancer stem cell inhibition; cancer stem cell-like cells viability, luminescence; inhibition, % at 7.5 µM; 300,000 compounds, 1.1% hits; AID 2717; in the data active means inhibition above about 75%; tested in HMLE shEcad cells
697 NFkB inh: lowers PMA/ionomycin-induced NF-kB signal in 697 B cells; 697 B-cell NF-kB luciferase reporter, 16 h; inhibition, % at 4 µM; 330,000 compounds, 0.33% hits; AID 435022; in the data active means inhibition above about 35%
Gli antag conf: Gli-SUFU antagonism confirmation, single concentration. shares compounds with Gli-Sufu antag. inhibition, % at 5 µM. 2,500 compounds, 40% hits. Sufu-KO-LIGHT cells, Gli luciferase reporter, luminescence;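 active means mean inhibition at 5 µM reaching about 45%, limit read from the data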;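 further: plate controls were DMSO-treated cells for no effect and wells lacking cells for full effect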
SufuKO cytotox: cytotoxicity counter-screen for Gli-SUFU antagonists | shares compounds with Gli-Sufu antag | Sufu-KO-LIGHT cells cytotoxicity, ATP luminescence | cytotoxicity, % at 5 µM | 2,500 compounds, 32% hits;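 active means mean cytotoxicity at 5 µM above about 25%, limit read from the data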;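 further: cells exposed to compound overnight for roughly 16 to 18 hours; plate controls were DMSO wells with cells for no effect and medium without cells for full effect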
Wnt3a counter: counter-screen for Gli-SUFU antagonists: Wnt3a reporter inhibition; shares compounds with Gli-Sufu antag; Wnt-LIGHT cells, Wnt3a-driven luciferase reporter, luminescence; inhibition, % at 6.25 µM; 2,500 compounds, 20% hits; AID 651995;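 active means mean inhibition above about 25%, limit read from the data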
The depositor's hits bear a star; . = not tested or not shown. Shown are actives, neighbours in structure and some others; about 4.5% of the full set was active somewhere.

SMILES	Jurkat NFkB inh	aSyn 5UTR inh	Gli-Sufu antag	Mdm2-MdmX inh	CSC inhib	697 NFkB inh	Gli antag conf	SufuKO cytotox	Wnt3a counter
CC(C)c1ccc(NC(=O)N2CCOCC2)cc1	-51.3	-107.4	60.0*	7.3	-5.4	-35.1	-10.5	3.9	-54.9
CCn1c(/C=C/c2c(C)[nH]c3ccccc23)nc2ccccc2c1=O	27.4	23.1	-17.7	44.1	-16.3	-89.4	.	.	.
C[C@@H]1COC(=O)[C@H](NC(=O)OCC2c3ccccc3-c3ccccc32)C/C=C\C[C@@H](CC(=O)N[C@@H](CO)Cc2ccccc2)C(=O)N1	-3.2	.	58.6*	-2.2	.	2.6	56.8*	19.3	-59.1
N#Cc1c(N)nc2c3c(sc(=N)c2c1N)NC(=O)CC3c1ccccc1 (centres undefined)	3.6	5.0	-5.6	17.4	-3.1	-5.3	.	.	.
Cc1c(Cc2ccccc2)sc(/N=C/c2ccc3ccccc3c2)c1C(N)=O	.	.	1.8	.	48.8	.	.	.	.
COc1ccc(CCCC(=O)O)c(C)c1	-4.6	19.5	95.1*	43.6	-7.1	5.0	19.9	-10.9	16.6
COc1ccc(N2C(=O)c3ccc(C(=O)OC(C)C)cc3C2=O)cc1	0.7	-4.8	91.1*	3.8	-5.0	11.4	21.5	19.7	21.5
NC(=O)CC(NC(=O)c1ccccc1)c1ccc(N2CCCCCC2)c([N+](=O)[O-])c1 (centres undefined)	14.1	-11.4	55.7*	-5.3	6.4	-14.6	35.7	20.9	-44.2
Cc1ccc(C(=O)Cn2c(NCCO)nc3ccccc32)cc1	-10.7	7.7	30.5	-5.2	-8.0	16.8	.	.	.
Cc1oc(-c2ccccc2)cc1C(N)=O	10.4	-4.0	99.9*	-20.5	-5.6	-0.4	8.0	8.5	-20.2
C=C1C(=O)O[C@H]2C[C@H]1[C@@H](OC(C)=O)C/C(C)=C/CC/C(C)=C\CC[C@]2(C)O	.	.	-5.4	.	.	.	.	.	.
CCOc1ccccc1NC(=O)c1ccc2c(=O)n3c(nc2c1)CCCCC3	-5.4	8.2	17.4	-8.7	19.5	-30.9	.	.	.
CCOC(=O)C1CCN(C2=C(NS(=O)(=O)c3ccc(Br)cc3)C(=O)c3ccccc3C2=O)CC1	-4.1	40.7	54.9	10.9	19.9	-12.5	20.2	15.1	17.2
O=C(NCC1CCN(C(=O)c2c(F)c(F)c(F)c(F)c2F)CC1)c1c(F)c(F)c(F)c(F)c1F	-6.2	5.1	-1.3	15.0	-9.3	20.6	.	.	.
Cc1cc(C)nc(SCC(=O)Nc2ccc(N3CCOCC3)c(Cl)c2)n1	23.9	.	53.3	18.7	-7.7	-19.5	45.1*	21.0	-24.0
O=C(C[C@@H]1C/C=C\C[C@H](NC(=O)OCC2c3ccccc3-c3ccccc32)C(=O)O[C@H](c2ccccc2)CNC1=O)NCCO	1.3	.	54.1	-6.1	2.3	-11.1	59.2*	33.6*	-70.9
CCCCc1nc(N2CCN(C(=O)c3ccco3)CC2)c(C#N)c2c1CCCC2	-3.0	10.2	66.4*	37.4	118.7*	-12.7	24.7	11.6	35.0*
COc1ccc(N2C(=O)C3[C@@H](C2=O)C2(Cl)C(Cl)=C(Cl)C3(Cl)C2(OC)OC)cc1 (some centres undefined)	-2.0	9.2	8.4	1.8	-4.2	-8.7	.	.	.
COC(=O)[C@@]12CCCCN1[C@H](c1ccc(-c3ccc(F)cc3)cc1)[C@@H]1C(=O)N(C)C(=O)[C@@H]12	10.3	9.3	-10.0	38.7	26.5	-9.3	.	.	.
CC(=O)Nc1cccc(C(=O)OCc2ccc([N+](=O)[O-])cc2)c1	2.9	-0.5	62.9*	8.4	-4.3	10.7	19.9	19.2	-69.8
Cc1cccc(C)c1OCc1cc(C(=O)N(C)Cc2nc3ccccc3[nH]2)no1	-3.5	2.3	9.8	14.0	-4.2	5.3	.	.	.
C=CCNC(=O)/C(C#N)=C\c1cc(Cl)c(O)c(OCC)c1	.	6.7	0.9	.	6.1	.	.	.	.
CSc1nnc2c3cc(F)ccc3n(Cc3ccccc3)c2n1	14.5	31.9	27.0	27.0	.	-8.4	.	.	.
CCC1(OC(=O)CN(C)C)C(=O)OCc2c1cc1n(c2=O)Cc2cc3c(N)cccc3nc2-1 (centres undefined)	.	.	64.2*	.	.	.	62.5*	35.6*	-60.6
COC(=O)Oc1ccc(/C=C/C(=O)OC(C)C)cc1OC(=O)OC	23.6	-127.3	53.3	-2.3	58.1	-148.2	28.7	23.5	-6.0
